From PubChem BioAssay AID1851 (National Center for Advancing Translational Sciences (NCATS), 2009) come the findings set out here.

The term AC50 denotes the concentration giving half of the maximal activity seen.

Several values for one entry are separate records, joined by “and”; a condition that tells them apart may be missing. Equal entries are not always repeated. Out of some 16,000 compounds screened, about 4,000 (25%) were called active. Not shown: some 26% with an inconclusive outcome. A selection follows. A number with no mark means an inactive call. The call rests on the fitted dose curve; in most records, active means well fitted curve in the direction sought with a large enough effect; inconclusive means small, poorly fitted or top-dose-only effect, or effect the other way; inactive means no such curve, though single readings can be large or run the other way.
On the % scale 0 is the no-effect control and ±100 the full control effect.

For the test, the target named is Cytochrome P450 2C9 (Homo sapiens) (UniProt P11712). In words: Cytochrome panel assay with activity outcomes. The note with it: recombinant CYP, pro-luciferin dealkylation, luminescence, p450-cyp2c9; series mostly up to 57.1 µM.
Chain of Cytochrome P450 2C9 (Homo sapiens) (P11712 whole entry, looked up): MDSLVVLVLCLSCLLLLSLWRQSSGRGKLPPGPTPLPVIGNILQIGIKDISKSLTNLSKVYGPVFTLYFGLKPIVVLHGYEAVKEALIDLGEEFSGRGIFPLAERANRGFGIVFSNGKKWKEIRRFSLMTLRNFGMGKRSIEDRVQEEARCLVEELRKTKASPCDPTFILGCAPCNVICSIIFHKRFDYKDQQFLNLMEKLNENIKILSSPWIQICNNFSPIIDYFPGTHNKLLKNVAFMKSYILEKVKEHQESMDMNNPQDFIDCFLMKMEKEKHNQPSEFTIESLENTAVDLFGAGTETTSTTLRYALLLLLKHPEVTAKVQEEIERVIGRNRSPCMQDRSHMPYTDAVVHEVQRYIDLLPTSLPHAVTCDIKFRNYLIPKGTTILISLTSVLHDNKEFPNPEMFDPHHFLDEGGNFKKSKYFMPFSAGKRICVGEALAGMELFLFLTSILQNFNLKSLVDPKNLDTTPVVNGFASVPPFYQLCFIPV
Turning to `Nc1ccn([C@H]2O[C@@H](COP(=O)(O)O)[C@@H](O)[C@H]2O)c(=O)n1`, the activity, negative = inhibition was -6.67% [at 11.4 µM].
Turning to `Cc1cnc(CNc2cc(-c3cccnc3)ncn2)cn1`, the activity, negative = inhibition was 6.31% [at 2.29 µM].
Regarding `N[C@H](C(=O)O)[C@H](OCc1ccccc1)C(=O)O`, the AC50 is 10 µM (active).
`CON(C)C(=O)c1nnc2c(n1)[nH]c1ccccc12`: the activity, negative = inhibition is -19% [at 11.4 µM].
As for `COc1cccc(-c2noc(-c3cccnc3)n2)c1`, the AC50 was 15.8 µM (active).
For the compound `CC(=O)NNC(=O)C(O)(c1ccccc1)c1ccccc1`, the AC50 result is “inactive”.
For the compound `CN1CCN(c2ncc3nc(-c4ccc(Cl)cc4)c(=O)n(C4CC4)c3n2)CC1`, the AC50 result is “inactive”.
Still for that read-out and setting: as for `C=CCN1C(=CCO)[C@H]2C[C@H]3[C@@H]1CC[C@@]31c3ccccc3N3C=C4[C@@H]5N(/C=C/2[C@H]31)c1ccccc1[C@]51CC[C@H]2[C@H]1C[C@@H]4/C(=C/CO)N2CC=C`, the entry is “inactive”.
Consider `Cc1cccc(Oc2ncc(-c3ccc(Cl)cc3)cn2)c1C`, for which the AC50 result was “inactive”.
`CCOC(=O)c1cnc2c(cnn2CC)c1NN=C(C)C`: the AC50 entry was “inactive”.
The same measure, in the same setting: under `CC[C@]1(O)C[C@@H]2CN(CCc3c([nH]c4ccccc34)[C@](C(=O)OC)(c3cc4c(cc3OC)N(C)[C@H]3[C@](O)(C(=O)OC)[C@@H](C(=O)OC)[C@@]5(CC)C=CCN6CC[C@@]43[C@@H]65)C2)C1` stands “inactive”; under `O=C(c1cccc(F)c1)N1CCC2(CCN(Cc3ccncc3)CC2)CC1`, 2.51 µM (active); under `COC(=O)Cc1cc(=O)n2[nH]c(C)c(-c3ccccc3)c2n1`, “inactive”.
`O=C(O)/C=C\C(=O)Nc1ccccn1`: the activity, negative = inhibition was 25.1% [at 11.4 µM].
Turning to `N#CCCn1c(=O)c(CCc2ccccc2)nc2cnc(OCc3ccccc3)nc21`, the AC50 is 15.8 µM (active).
As for `O=C(O)c1c[nH]c2cc(OCc3ccccc3)ccc2c1=O`, the activity, negative = inhibition was -11.1% [at 11.4 µM].
`CO[C@@H]1COC(=O)[C@H](C)NC(=O)C/C=C\[C@@H](C)[C@@H](NS(=O)(=O)c2ccc(C)cc2)COC(=O)C/C=C\[C@@H]1C`: the activity, negative = inhibition is -0.567% [at 11.4 µM].
For `COc1ccccc1N1CCN(C(=O)C(NS(=O)(=O)c2cccs2)c2ccccc2)CC1` (stereo unspecified), the AC50 was 11.2 µM (active).
In the case of `O=C1CC(N2CCOCC2)C(=O)N1c1cccc(Cl)c1` (stereo unspecified), the AC50 entry was “inactive”.
Take `COCC(=O)N1CCC2(CC1)CN(c1ccccn1)C2`: the AC50 result is “inactive”.
Take `Cc1[nH]n(-c2ccc(S(=O)(=O)O)cc2)c(=O)c1N=Nc1ccccc1`: the activity, negative = inhibition is 21.2% [at 11.4 µM].
Consider `O=C(Nc1ccccc1)OCc1cc(-c2ccc(Cl)cc2)on1`, for which the AC50 is 2.82 µM (active).
Turning to `O=C(CN1CCN(c2ncccn2)CC1)NCCC1=CCCCC1`, the AC50 was 3.55 µM (active).
Turning to `O=C(Nc1cccc(F)c1)N1CCC2(CC1)CCN(C(=O)c1cnccn1)CC2`, the AC50 entry was “inactive”.
As to `COc1cc2c(cc1OC)-c1cc(=Nc3c(C)cc(C)cc3C)n(C)c(=O)n1CC2`, the concentration at half-maximal activity (AC50) was 1.26 µM (active).
For the compound `Cc1cc(Cl)ccc1OC(C)C(=O)Nc1ccc(S(=O)(=O)Nc2cnc3ccccc3n2)cc1` (stereo unspecified), the AC50 was 0.631 µM (active).
In the case of `CC[C@H](C)[C@@H]1O[C@]2(CC[C@@H]1C)C[C@H]1C[C@H](CC=C(C)[C@@H](O[C@@H]3C[C@H](OC)[C@H](O[C@@H]4C[C@H](OC)[C@H](O)[C@H](C)O4)[C@H](C)O3)[C@@H](C)C=CC=C3CO[C@@H]4[C@@H](O)C(C)=C[C@@H](C(=O)O1)[C@]34O)O2`, the AC50 result is “inactive”.
In the case of `Clc1ccc([C@H](Cn2ccnc2)OCc2csc3c(Cl)cccc23)c(Cl)c1`, the AC50 was 0.316 µM (active).
As for `COc1ccc(/C=N/NC(=O)c2ccccc2)cc1CN1CCN(c2ccc(F)cc2)CC1`, the AC50 is 11.2 µM (active).
Take `COC(=O)N[C@H](c1ccccc1)[C@@]1(C)C[C@@H]1[C@@H](C)C(=O)Nc1ccc2ccccc2c1`: the AC50 was 3.98 µM (active).
For the compound `CS(=O)(=O)N1CCC2(CC1)CN(c1ccncc1)C2`, the AC50 was 15.8 µM (active).
As for `Nc1nc2c(nc(Br)n2[C@@H]2O[C@H]3COP(=O)(O)O[C@@H]3[C@H]2O)c(=O)[nH]1`, the AC50 result is “inactive”.
Consider `Cc1ccc(NC(=O)CCC(=O)NNS(=O)(=O)c2ccccc2)c(C)c1`, for which the AC50 entry was “inactive”.
In the case of `COCC(=O)N1CCC2(CCCN(C(=O)Nc3ccc(OC)cc3)C2)CC1`, the AC50 entry was “inactive”.
Consider `Cc1cccc(C)c1OC[C@H](C)N`, for which the activity, negative = inhibition was -2.67% [at 25.6 µM].
Regarding `Cc1ccc(-c2ccc(=O)n(CC(=O)NCc3ccco3)n2)cc1`, the AC50 was 7.94 µM (active).
Still for that read-out and setting: as for `O=C(OC(C(=O)O)C(OC(=O)c1ccccc1)C(=O)NCc1ccccc1)c1ccccc1` (stereo unspecified), the entry is “inactive”; as for `Cc1c(NC(=O)Cn2ccc([N+](=O)[O-])n2)c(=O)n(-c2ccccc2)n1C`, “inactive”; as for `NCC[C@H](O)C(=O)N[C@H]1C[C@@H](N)[C@@H](O[C@H]2O[C@@H](CN)[C@@H](O)[C@@H](O)[C@@H]2O)[C@@H](O)[C@@H]1O[C@H]1O[C@@H](CO)[C@@H](O)[C@@H](N)[C@@H]1O`, “inactive”.
With `CO[C@H]1COC(=O)[C@H](Cc2ccccc2)NC(=O)C/C=C\[C@@H](C)[C@H](OC)COC(=O)C/C=C\[C@@H]1C`, the activity, negative = inhibition was 2.05% [at 11.4 µM].
Take `CC(=O)Nc1ccc(S(=O)(=O)NC2(C(F)(F)F)NC(=O)N(c3ccc(Cl)cc3)C2=O)cc1` (stereo unspecified): the AC50 is 10 µM (active).
For `N/C(=N\c1nc2ccccc2o1)NC(=O)c1ccccc1F`, the AC50 is 12.6 µM (active).
Turning to `Cc1ccc(C(C)C)n1C(=O)OC(C)(C)C`, the activity, negative = inhibition was 0.745% [at 11.4 µM].
Take `CCCCCN(CCCCC)C(=O)[C@H](CCC(=O)O)NC(=O)c1ccc(Cl)c(Cl)c1`: the AC50 is 3.98 µM (active) and 1 µM (active).
As to `Cc1nnc(SCC(=O)N2CC(=O)Nc3ccccc32)n1Cc1ccccc1`, the AC50 result was “inactive”.
Turning to `CC(C)(C)NS(=O)(=O)c1ccc(NC(=O)c2cc(-c3ccccc3)nc3ccccc23)cc1`, the AC50 was 6.31 µM (active).
Turning to `Cc1ccc(S(=O)(=O)N/N=C/c2ccc(OC3CSC3)cc2)cc1`, the AC50 was 1.41 µM (active).
Regarding `Cc1ccccc1-c1ccc2ncnc(NC3CC3)c2c1`, the activity, negative = inhibition is 19.9% [at 2.29 µM].
Take `Cc1cc(C(=O)CSc2nnc(N)s2)c(C)n1CCc1ccc(F)cc1`: the concentration at half-maximal activity (AC50) was 1.12 µM (active).
As for `CCCN1C(=O)C(Cc2nc3ccccc3c(=O)n2C)c2ccccc21` (stereo unspecified), the AC50 is 12.6 µM (active).
With `CO/N=C\[C@@H](OC)[C@H](C)/C=C\CC(=O)OC`, the activity, negative = inhibition was -2.61% [at 11.4 µM].
On to `CN1CCN(c2ncc3nc(-c4cccs4)c(=O)n(CCc4ccccc4)c3n2)CC1`, for which the AC50 entry is “inactive”.
Consider `CC(C)=NOCc1ccc(-c2cc(-c3ccccc3)no2)cc1`, for which the activity, negative = inhibition is 12% [at 11.4 µM].
Consider `COCCSc1nnc(NC(=O)C(C)(C)C)s1`, for which the AC50 entry was “inactive”.
For the compound `O=C(O)c1ccc(NS(=O)(=O)Cc2ccccc2)cc1`, the activity, negative = inhibition was -7.98% [at 11.4 µM].
As for `FC(F)(F)c1nc(N2CCCC2)ncc1-c1nnnn1-c1ccccc1`, the AC50 is 6.31 µM (active).
Turning to `CCOC(=O)c1c(NC(=O)/C=C/c2ccc3c(c2)OCO3)sc(C)c1C`, the AC50 result is “inactive”.
In the case of `CCOC(=O)N1CCN(C(=O)C(CC)n2nc(C)c3sc4ccccc4c3c2=O)CC1` (stereo unspecified), the AC50 is 3.16 µM (active).
As for `C=CCNC(=O)c1ccc(-c2nc(-c3ccc(Cl)c(Cl)c3)cs2)cc1`, the AC50 result was “inactive”.
In the case of `CCOC(=O)Oc1c(OC)cc(C(=O)O[C@H]2C[C@H]3CN4CCc5c([nH]c6cc(OC)ccc56)[C@@H]4C[C@H]3[C@@H](C(=O)OC)[C@@H]2OC)cc1OC`, the activity, negative = inhibition is -2.83% [at 25.6 µM].
With `O=C(NCc1ccc2c(c1)OCO2)C1CC(=O)N(C2CCCC2)C1` (stereo unspecified), the AC50 entry was “inactive”.
